The target of test [1] is Tumor necrosis factor receptor superfamily member 10B (Homo sapiens) (UniProt O14763). Put plainly: viability loss of caspase-8 NB7 cells with TRAIL – with/without TRAIL, luminescence panel, confirmation (AID 651596). To be noted: NB7 neuroblastoma + caspase-8, TRAIL sensitization, NB7 Caspase-8, with TRAIL, mean of runs, at 10 µM, stronger effect = higher value.
Experiment in test [2]: as above
The settings on record: NB7 neuroblastoma + caspase-8, without TRAIL, NB7 Caspase-8, without TRAIL, mean of runs, at 10 µM.

Each structure is given as a SMILES string.

Chain of Tumor necrosis factor receptor superfamily member 10B (Homo sapiens) (O14763 whole entry, looked up): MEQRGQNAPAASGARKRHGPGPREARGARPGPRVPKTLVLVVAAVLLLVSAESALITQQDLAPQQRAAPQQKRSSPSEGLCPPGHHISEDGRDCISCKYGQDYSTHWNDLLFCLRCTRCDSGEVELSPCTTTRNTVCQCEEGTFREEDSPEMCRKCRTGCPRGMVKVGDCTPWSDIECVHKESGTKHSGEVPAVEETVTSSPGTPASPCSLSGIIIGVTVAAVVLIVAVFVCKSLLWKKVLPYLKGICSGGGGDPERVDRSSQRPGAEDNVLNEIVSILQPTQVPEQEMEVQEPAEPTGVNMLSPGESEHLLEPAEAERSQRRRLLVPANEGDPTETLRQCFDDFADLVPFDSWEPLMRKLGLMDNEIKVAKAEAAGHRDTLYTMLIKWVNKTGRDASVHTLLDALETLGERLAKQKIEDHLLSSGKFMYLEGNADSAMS

On to `Clc1ccc(CN2CCc3c([nH]c4ccccc34)C2)cc1Cl`, for which the activity in test [1] was -9.62%; in test [2] it was -14.6%.

As to `N/C(CCS(=O)(=O)c1ccc(Cl)cc1)=N\OC(=O)c1ccccc1C(F)(F)F`, the activity in test [1] came to 94.2%; in test [2] it was 93.6%.

For `C=CCNC(=O)c1ccc2c3n(nc2c1)-c1ccccc1CO3`, the values for the activity in test [1] and in test [2] were 89.8% and 90.5%, respectively.

Regarding `Cc1cc(C)c(C)c(S(=O)(=O)N2CCN(c3ncnc4ccccc34)CC2)c1C`, the activity in test [1] was 40.2%; in test [2] it was 40.1%.

Consider `Cc1cc(=O)[nH]c2nnc(-c3ccc(Cl)cc3)n12`, for which the activity in test [1] turned out to be 82.2%; in test [2], 78.6%.

Regarding `Fc1cccc(C2NN=C(c3ccccc3)S2)c1` (stereo not given), the activity in test [1] is 58.6%; in test [2] it was 58.5%.

`COc1ccccc1N1CCN(Cc2ccc(O)c3ncccc23)CC1`: the activity amounted to 30.2% in test [1] and 76% in test [2].

`C#Cc1cc(N2CCN(C(=O)c3ccoc3)CC2)n2nc(-c3cccc(Cl)c3)cc2n1`: the activity in test [1] was found to be 98.4%; in test [2], 97.3%.

Regarding `COc1cccc(/C=N/Nc2nn3cnnc3c3ccccc23)c1`, the activity in test [1] stood at 62%; in test [2], 61.4%.

As to `Cc1cccnc1Nc1nc(-c2ccccn2)cs1`, the activity in test [1] was 38.4%; in test [2], 63.1%.

For `COc1cc(OC)cc(-c2cc3ccc(F)cc3cn2)c1`, the values for the activity in test [1] and in test [2] were 65.9% and 60.2%, respectively.

For `COc1ccc(/C=C2/Sc3ccc(C(=O)NCCN4CCCCCC4)cc3NC2=O)cc1`, the activity was 67.8% in test [1] and 94.7% in test [2].

Consider `COc1ccc(OC)c(NC(=O)c2nc(S(=O)(=O)Cc3ccccc3)ncc2Cl)c1`, for which the activity in test [1] came to 97%; in test [2] it was 98.9%.

Take `CC(C)c1ccc(NC(=O)Nc2nc(C(N)COCc3ccccc3)cs2)cc1` (stereo not given): the activity was found to be 47.9% in test [1] and 80.4% in test [2].

For `Fc1ccc(-c2nc(-c3cnccn3)no2)c(Cl)c1`, the activity in test [1] turned out to be 59.1%; in test [2], 58.1%.

On to `C=C1CC(COc2cc(=O)oc3ccccc23)(c2ccccc2)OC1=O` (stereo not given), for which the results for the activity in test [1] and in test [2] were 89.5% and 96.5%, respectively.

Regarding `CS/C(Nc1cc(Cl)ccc1Cl)=C(/C#N)C(=O)c1ccco1`, the activity in test [1] is 60.1%; in test [2], 65.6%.

Take `COC(=O)C12OCC34C(CC5C(C)=C(O)C(=O)CC5(C)C3C(O)C1O)OC(=O)C(OC(=O)C=C(C)C)C24` (stereo not given): the activity in test [1] turned out to be 91%; in test [2], 96.2%.

`C/C(=N\NC(=O)c1ccc(O)cc1)c1cccc(NC(=O)c2ccc(Cl)cc2)c1`: the activity was found to be 74.3% in test [1] and 77.2% in test [2].

On to `O=C(/C=C/Nc1ccc(F)cc1)c1cccs1`, for which the activity turned out to be 69.7% in test [1] and 65% in test [2].

For the origin of these results see PubChem BioAssay.
